The target of assay [1] is Cell division control protein 42 homolog (Homo sapiens) (UniProt P60953). The assay can be described thus: activated mutant Cdc42 GTP-binding inhibitors, dose response, biochemical, multiplex bead flow cytometry, Bodipy-FL-GTP (AID 1333;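 active = fitted half-maximal concentration within the tested dose range, moderate curve steepness, a statistically real signal drop, and little compound fluorescence or tag-binding interference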). On the technique in general: In flow cytometry, cells or beads pass a laser one at a time.
Cell division control protein 42 homolog (Homo sapiens), sequence (P60953 whole entry, looked up): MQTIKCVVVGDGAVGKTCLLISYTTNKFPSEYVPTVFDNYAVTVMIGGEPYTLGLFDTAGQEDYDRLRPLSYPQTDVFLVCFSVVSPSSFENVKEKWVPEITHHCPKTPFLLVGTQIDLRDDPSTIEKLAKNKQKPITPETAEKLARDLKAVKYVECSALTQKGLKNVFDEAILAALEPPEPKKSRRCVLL
The target is the same in assay [2]. The experiment in a line: wildtype Cdc42 GTP-binding inhibitors, dose response, biochemical, multiplex bead flow cytometry, Bodipy-FL-GTP (AID 1334;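 active = fitted half-maximal concentration within the tested range, moderate curve steepness, significant signal drop, and little compound fluorescence or bead-linkage interference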). The note with it: bead-based flow cytometry, Bodipy-FL-GTP binding to GST-Cdc42; at 100 µM (top of the series) unless noted.
Assay [3] deals with GTPase HRas (Homo sapiens) (UniProt P01112). The assay can be described thus: inhibitors of GTP binding to wildtype Ras, dose response, biochemical, multiplex bead flow cytometry (AID 1335;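 active = fitted half-maximal concentration within 10 nM to 100 µM, steepness 0.5 to 2, significant signal drop, low assay interference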). The note with it: bead-based flow cytometry, Bodipy-GTP binding to GST-Ras; at 100 µM (top of the series) unless noted.
GTPase HRas (Homo sapiens), sequence (P01112 whole entry, looked up): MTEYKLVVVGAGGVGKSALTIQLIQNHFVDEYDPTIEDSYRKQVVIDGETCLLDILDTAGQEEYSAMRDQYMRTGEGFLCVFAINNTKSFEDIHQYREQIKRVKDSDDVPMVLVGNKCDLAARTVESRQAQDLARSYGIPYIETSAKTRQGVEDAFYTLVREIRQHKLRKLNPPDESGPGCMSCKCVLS
For assay [4], the system named is Ras-related protein Rab-7a (dog), GTP binding. The experiment in a line: Rab7 GTP binding inhibitors, potency, dose response, biochemical, wildtype, multiplex bead flow cytometry (AID 1336; call rule not given here).
Assay [5] addresses Ras-related C3 botulinum toxin substrate 1 (Homo sapiens) (UniProt P63000). The experiment in a line: wildtype Rac1 GTP binding inhibitors, dose response, biochemical, multiplex bead flow cytometry (AID 1340). The note with it: GST-Rac1 beads, Bodipy-FL-GTP binding; at 100 µM (top of the series) unless noted.
The target of assay [6] is GTPase HRas (Homo sapiens) (UniProt P01112). The experiment in a line: activated Ras mutant GTP binding inhibitors, dose response, biochemical, multiplex bead flow cytometry (AID 1341;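 active = dose-response curve with midpoint inside the tested range, moderate steepness, significant amplitude and little compound fluorescence or bead-attachment interference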;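 note: GST-tagged constitutively activated Ras mutant immobilized on beads and multiplexed with other GTPases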).

For part of these data: Potency and affinity values are given separately. Calls of active or inactive are those of the source.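 Rule for the calls, unless noted: active = dose curve with midpoint inside tested range, moderate steepness, plateau gap beyond fit error, low compound glow and bead-link interference; inactive = the rest.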

Turning to `O=C(O)Cn1c(SCCOc2ccccc2Cl)nc2ccccc21`, the result in assay [1], in assay [4] and in assay [6] was inactive. Besides, the fluorescence, percent of control (lower = inhibition) in assay [2] was 60.2%. The molecule also showed a GTP binding, percent of control in assay [3] of 86.5%. In addition, the GTP binding signal, raw median fluorescence (lower = inhibition) (MCF (arbitrary fluorescence units)) in assay [5] worked out at 30.5.

`Cc1cc(C(=O)CN2C(=O)C(=O)N(Cc3ccccc3)C2=O)c(C)n1-c1ccccc1F`: the result in assay [1], in assay [4] and in assay [6] was inactive. Further, the fluorescence, percent of control (lower = inhibition) in assay [2] was 34.9%. In addition, the GTP binding, percent of control in assay [3] came out at 81.4%. Moreover, the GTP binding signal, raw median fluorescence (lower = inhibition) (MCF (arbitrary fluorescence units)) in assay [5] turned out to be 260.

`Cc1ccc(NC(=O)Nc2ccnc(-c3cccnc3)n2)cc1`: the call in assay [1], in assay [4] and in assay [6] was inactive. The fluorescence, percent of control (lower = inhibition) in assay [2] amounted to 36.6%. This molecule also returned a GTP binding, percent of control in assay [3] of 73.3%. The molecule further showed a GTP binding signal, raw median fluorescence (lower = inhibition) (MCF (arbitrary fluorescence units)) in assay [5] of 162.

With `Cc1nc2nc(SCC(=O)O)nn2c(C)c1Cc1ccccc1Cl`, the outcome in assay [1], in assay [4] and in assay [6] was inactive. Besides, the fluorescence, percent of control (lower = inhibition) in assay [2] was 29.1%. Moreover, the GTP binding, percent of control in assay [3] came to 84%. This molecule also had a GTP binding signal, raw median fluorescence (lower = inhibition) (MCF (arbitrary fluorescence units)) in assay [5] of 228.

On to `CC(C)(C)NC(=O)c1ccc2nsnc2c1`, for which the molecule was classed as inactive in assay [1], in assay [4] and in assay [6]. Moreover, in assay [2], the fluorescence, percent of control (lower = inhibition) was determined as 52.7%. This molecule also came in with a GTP binding, percent of control in assay [3] of 66.2%. The molecule also yielded a GTP binding signal, raw median fluorescence (lower = inhibition) (MCF (arbitrary fluorescence units)) in assay [5] of 213.

For `O=C(COC(=O)/C=C/c1cccs1)Nc1ccc2ccccc2c1`, the call in assay [1], in assay [4] and in assay [6] was inactive. The fluorescence, percent of control (lower = inhibition) in assay [2] came out at 43.2%. This molecule showed a GTP binding, percent of control in assay [3] of 58.6%. Moreover, the GTP binding signal, raw median fluorescence (lower = inhibition) (MCF (arbitrary fluorescence units)) in assay [5] was found to be 183.

`COCCN1C(=O)/C(=C/c2ccc(N3CCCC3)cc2)SC1=S`: the molecule was classed as inactive in assay [1], in assay [4] and in assay [6]. The fluorescence, percent of control (lower = inhibition) in assay [2] stood at 64.2%. In assay [3], the GTP binding, percent of control came out at 106%. For the same molecule, the GTP binding signal, raw median fluorescence (lower = inhibition) (MCF (arbitrary fluorescence units)) in assay [5] amounted to 311.

As for `O=C(CSc1ccc2nnc(-c3ccccn3)n2n1)Nc1nccs1`, the molecule was called inactive in assay [1], in assay [4] and in assay [6]. Further, the fluorescence, percent of control (lower = inhibition) in assay [2] was found to be 28.8%. Moreover, the GTP binding, percent of control in assay [3] amounted to 61.7%. This molecule also displayed a GTP binding signal, raw median fluorescence (lower = inhibition) (MCF (arbitrary fluorescence units)) in assay [5] of 124.

Turning to `Cc1cc(C)n(Cc2n[nH]c(=S)n2Cc2ccccc2)n1`, the outcome in assay [1], in assay [4] and in assay [6] was inactive. Besides, the fluorescence, percent of control (lower = inhibition) in assay [2] amounted to 106%. The same molecule yielded a GTP binding, percent of control in assay [3] of 189%. In assay [5], this molecule returned a GTP binding signal, raw median fluorescence (lower = inhibition) (MCF (arbitrary fluorescence units)) of 198.

Regarding `C=CCN(CC=C)S(=O)(=O)c1ccc(C(=O)Nc2nc3c(s2)CCc2ccccc2-3)cc1`, the molecule was classed as inactive in assay [1], in assay [4] and in assay [6]. Besides, the fluorescence, percent of control (lower = inhibition) in assay [2] was determined as 51.4%. Also, the GTP binding, percent of control in assay [3] came out at 57.3%. The molecule also returned a GTP binding signal, raw median fluorescence (lower = inhibition) (MCF (arbitrary fluorescence units)) in assay [5] of 0.

Regarding `Cc1c(Cl)c([N+](=O)[O-])nn1Cc1ccc(C(=O)N/N=C\c2ccccn2)o1`, the call in assay [1], in assay [4] and in assay [6] was inactive. Moreover, in assay [2], the fluorescence, percent of control (lower = inhibition) is 38.5%. Also, the GTP binding, percent of control in assay [3] stood at 53%. In assay [5], this molecule registered a GTP binding signal, raw median fluorescence (lower = inhibition) (MCF (arbitrary fluorescence units)) of 95.4.

Regarding `Clc1cccc(Cl)c1/C=N\Nc1nccs1`, the call in assay [1], in assay [4] and in assay [6] was inactive. The fluorescence, percent of control (lower = inhibition) in assay [2] stood at 96.7%. In addition, in assay [3], the GTP binding, percent of control was 151%. The same molecule gave a GTP binding signal, raw median fluorescence (lower = inhibition) (MCF (arbitrary fluorescence units)) in assay [5] of 190.

As to `COc1cccc(C2CC(c3ccccc3)=NN2S(=O)(=O)c2ccc(C)cc2)c1OC` (centres undefined), the outcome in assay [1], in assay [4] and in assay [6] was inactive. Besides, the fluorescence, percent of control (lower = inhibition) in assay [2] came to 93.3%. Moreover, the GTP binding, percent of control in assay [3] turned out to be 141%. For the same molecule, in assay [5], the GTP binding signal, raw median fluorescence (lower = inhibition) (MCF (arbitrary fluorescence units)) was determined as 311.

For the molecule `Cc1ccc(C(=O)OCc2nnc(-c3ccc(Br)cc3)o2)cc1`, the call in assay [1], in assay [4] and in assay [6] was inactive. Moreover, the fluorescence, percent of control (lower = inhibition) in assay [2] is 31.8%. In assay [3], this molecule displayed a GTP binding, percent of control of 78.1%. The molecule further yielded a GTP binding signal, raw median fluorescence (lower = inhibition) (MCF (arbitrary fluorescence units)) in assay [5] of 241.

These data come from PubChem BioAssay.
